Experimental data taken from PubChem BioAssay (NCI).
About 79,000 compounds went through this panel and 15% of them were active in at least one assay; those are over-represented in the sample as a whole. Unmarked numbers belong to inactive results. Activity calls are given as the source filed them. Rule as the data show it: active = growth inhibition above about 70%; inactive = the rest.

Assays:
[1] = NCI Yeast Anticancer Drug Screen. Data for the rad52 strain (AID 147);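 also: 0% = growth of vehicle-treated control cultures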; conditions: S. cerevisiae rad52 mutant growth inhibition, stronger effect = higher value
Procedure, shortened: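 Yeast strain carrying a DNA damage repair alteration was exposed to test compounds. Growth inhibition was measured relative to vehicle-treated controls.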

[2] = NCI Yeast Anticancer Drug Screen. Data for the wt1 strain (AID 149);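 also: 0% = growth of vehicle-treated wt1 cultures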; conditions: S. cerevisiae wt1 strain (SPY 50644) growth inhibition, stronger effect = higher value
Procedure, shortened: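 Readout: yeast growth inhibition, normalised to vehicle controls, in the wt1 strain exposed to test compounds.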

[3] = NCI Yeast Anticancer Drug Screen. Data for the rad50EPP+ strain (AID 151);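 also: 0% = growth of vehicle-treated control cultures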; conditions: S. cerevisiae rad50 mutant strain, stronger effect = higher value
Procedure, shortened: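 Yeast strain carrying rad50 alteration (rad50EPP+) exposed to compounds; growth inhibition measured relative to vehicle-treated controls.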

[4] = NCI Yeast Anticancer Drug Screen. Data for the rad50 strain (AID 155);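 also: 0% = growth of vehicle-only cultures of the same strain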; conditions: S. cerevisiae rad50 strain growth inhibition, stronger effect = higher value
Procedure, shortened: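 Compounds were tested on a yeast strain with an engineered DNA damage repair alteration; the reported value is growth inhibition normalised to vehicle treatment.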

[5] = NCI Yeast Anticancer Drug Screen. Data for the mec2-1 strain (AID 157); conditions: S. cerevisiae mec2-1 strain, stronger effect = higher value
Procedure, shortened: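 mec2-1 yeast strain, carrying an alteration in DNA damage repair or cell cycle control, was exposed to compounds; growth inhibition was measured relative to vehicle-treated controls.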

[6] = NCI Yeast Anticancer Drug Screen. Data for the rad14 strain (AID 159);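 also: 0% = growth of vehicle-treated control cultures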; conditions: S. cerevisiae rad14 strain growth inhibition, stronger effect = higher value
Procedure, shortened: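 Compound-treated yeast with a defined DNA-repair lesion; growth inhibition normalised to vehicle-treated cultures.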

[7] = NCI Yeast Anticancer Drug Screen. Data for the sgs1 mgt1 strain (AID 161);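 also: 0% = growth of cultures given vehicle only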; conditions: S. cerevisiae sgs1 mgt1 strain, stronger effect = higher value
Procedure, shortened: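 Compounds are added to genetically altered yeast, and growth is compared with cultures given vehicle alone to give percent inhibition.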

[8] = NCI Yeast Anticancer Drug Screen. Data for the CLN2oe strain (AID 163);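 also: 0% = growth of vehicle-only control cultures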; conditions: S. cerevisiae CLN2oe strain, stronger effect = higher value
Procedure, shortened: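 Yeast cells carrying a defined cell-cycle control alteration were exposed to test compounds. Growth inhibition was scored against vehicle-treated control cultures.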

[9] = NCI Yeast Anticancer Drug Screen. Data for the cln2 rad14 strain (AID 165);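 also: 0% = growth equal to vehicle treated cultures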; conditions: S. cerevisiae cln2 rad14 strain, stronger effect = higher value
Procedure, shortened: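 Yeast carrying cln2 and rad14 alterations (cell cycle control and DNA damage repair) were exposed to compounds. Growth inhibition was measured against vehicle-treated controls.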

[10] = NCI Yeast Anticancer Drug Screen. Data for the bub3 strain (AID 167); conditions: S. cerevisiae bub3 mutant strain, stronger effect = higher value
Procedure, shortened: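 Growth of a checkpoint-deficient yeast mutant is measured after compound exposure. Values represent inhibition relative to vehicle.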

[11] = NCI Yeast Anticancer Drug Screen. Data for the wt2 strain (AID 169);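 also: 0% = growth of vehicle-treated yeast cultures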; conditions: S. cerevisiae wt2 strain growth inhibition, stronger effect = higher value
Procedure, shortened: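 Yeast cells were exposed to test compounds, and growth inhibition was measured relative to vehicle-treated controls.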

[12] = NCI Yeast Anticancer Drug Screen. Data for the mlh1 strain (AID 171);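 also: 0% = growth of vehicle-treated control cultures of the same strain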; conditions: S. cerevisiae mlh1 strain growth inhibition, stronger effect = higher value
Procedure, shortened: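 Yeast carrying a defined genetic alteration in DNA damage repair or cell cycle control were exposed to test compounds. Growth inhibition was measured relative to vehicle-treated controls.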

[13] = NCI Yeast Anticancer Drug Screen. Data for the sgs1 strain (AID 173);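 also: 0% = growth of vehicle-only control cultures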; conditions: S. cerevisiae sgs1 mutant, stronger effect = higher value
Procedure, shortened: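 Yeast mutant strains carrying defined defects in DNA damage repair or cell cycle control were exposed to test compounds. Growth inhibition was scored against vehicle-treated controls.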

[14] = NCI Yeast Anticancer Drug Screen. Data for the mlh1 rad18 strain (AID 175); conditions: S. cerevisiae mlh1 rad18 strain growth inhibition, stronger effect = higher value
Procedure, shortened: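 Growth inhibition of the yeast strain was measured after compound exposure and expressed relative to vehicle-treated controls. The strain carries defined defects in DNA damage repair.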

[15] = NCI Yeast Anticancer Drug Screen. Data for the rad18 strain (AID 177); conditions: S. cerevisiae rad18 mutant growth inhibition, stronger effect = higher value
Procedure, shortened: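 Yeast carrying a defined DNA damage repair alteration were exposed to compounds. Growth inhibition was expressed relative to vehicle-treated controls.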

[16] = at 5.0 µM (retest, dose inferred, filed as 0.5)
[17] = at 50.0 µM (retest, dose inferred, filed as 5.0)

For `CCCCCCCCCCCc1nc(N)n[nH]1`, the growth inhibition ([1]; at 1.2 µM) was -1%, the growth inhibition ([1]; at 3.7 µM) was -7% and the growth inhibition ([1]; at 11.0 µM) was 5%. The growth inhibition ([1]; at 33.0 µM) was 87% (active), the growth inhibition ([1]; at 100.0 µM) was 96% (active) and the growth inhibition ([2]; at 1.2 µM) was -3%. For the same compound, the growth inhibition ([2]; at 3.7 µM) was -4%, the growth inhibition ([2]; at 11.0 µM) was 1% and the growth inhibition ([2]; at 33.0 µM) was 67%. For the same compound, the growth inhibition ([2]; at 100.0 µM) was 95% (active), the growth inhibition ([3]; at 1.2 µM) was -1% and the growth inhibition ([3]; at 3.7 µM) was 7%. The growth inhibition ([3]; at 11.0 µM) was 16%, the growth inhibition ([3]; at 33.0 µM) was 55% and the growth inhibition ([3]; at 100.0 µM) was 70% (active). For the same compound, the growth inhibition ([4]; at 1.2 µM) was -11%, the growth inhibition ([4]; at 3.7 µM) was -13% and the growth inhibition [4, 16] was -181%. The growth inhibition ([4]; at 11.0 µM) was -7%, the growth inhibition ([4]; at 33.0 µM) was 92% (active) and the growth inhibition [4, 17] was 81% (active). For the same compound, the growth inhibition ([4]; at 50.0 µM) was 97.1% (active), the growth inhibition ([4]; at 100.0 µM) was 96% (active) and the growth inhibition ([5]; at 1.2 µM) was -4%. It also gave a growth inhibition ([5]; at 3.7 µM) of 1%, a growth inhibition [5, 16] of -48% and a growth inhibition ([5]; at 11.0 µM) of 0%. The growth inhibition ([5]; at 33.0 µM) was 73% (active), the growth inhibition [5, 17] was 87% (active) and the growth inhibition ([5]; at 50.0 µM) was 96.7% (active). For the same compound, the growth inhibition ([5]; at 100.0 µM) was 93% (active), the growth inhibition ([6]; at 1.2 µM) was 5% and the growth inhibition ([6]; at 3.7 µM) was 1%. For the same compound, the growth inhibition ([6]; at 11.0 µM) was 7%, the growth inhibition ([6]; at 33.0 µM) was 65% and the growth inhibition ([6]; at 100.0 µM) was 96% (active). For the same compound, the growth inhibition [7, 16] was -66%, the growth inhibition [7, 17] was 59% and the growth inhibition ([7]; at 50.0 µM) was 80.6% (active). For the same compound, the growth inhibition ([8]; at 1.2 µM) was -3%, the growth inhibition ([8]; at 3.7 µM) was -6% and the growth inhibition ([8]; at 11.0 µM) was -13%. The growth inhibition ([8]; at 33.0 µM) was 16%, the growth inhibition ([8]; at 100.0 µM) was 82% (active) and the growth inhibition [9, 16] was -79%. The growth inhibition [9, 17] was 62%, the growth inhibition ([9]; at 50.0 µM) was 75.9% (active) and the growth inhibition ([10]; at 1.2 µM) was 5%. The growth inhibition ([10]; at 3.7 µM) was -2%, the growth inhibition [10, 16] was -79% and the growth inhibition ([10]; at 11.0 µM) was 4%. The growth inhibition ([10]; at 33.0 µM) was 75% (active), the growth inhibition [10, 17] was 88% (active) and the growth inhibition ([10]; at 50.0 µM) was 95.8% (active). The growth inhibition ([10]; at 100.0 µM) was 91% (active), the growth inhibition ([11]; at 1.2 µM) was 5% and the growth inhibition ([11]; at 3.7 µM) was 6%. For the same compound, the growth inhibition ([11]; at 11.0 µM) was 24%, the growth inhibition ([11]; at 33.0 µM) was 92% (active) and the growth inhibition ([11]; at 100.0 µM) was 97% (active). The growth inhibition ([12]; at 1.2 µM) was -10%, the growth inhibition ([12]; at 3.7 µM) was -6% and the growth inhibition ([12]; at 11.0 µM) was -3%. For the same compound, the growth inhibition ([12]; at 33.0 µM) was 79% (active), the growth inhibition ([12]; at 100.0 µM) was 95% (active) and the growth inhibition ([13]; at 1.2 µM) was -5%. The growth inhibition ([13]; at 3.7 µM) was -13%, the growth inhibition ([13]; at 11.0 µM) was 21% and the growth inhibition ([13]; at 33.0 µM) was 92% (active). For the same compound, the growth inhibition ([13]; at 100.0 µM) was 96% (active), the growth inhibition [14, 16] was -154% and the growth inhibition [14, 17] was 20%. For the same compound, the growth inhibition ([14]; at 50.0 µM) was 93% (active), the growth inhibition ([15]; at 1.2 µM) was -12% and the growth inhibition ([15]; at 3.7 µM) was -5%. For the same compound, the growth inhibition ([15]; at 11.0 µM) was -7%, the growth inhibition ([15]; at 33.0 µM) was 68% and the growth inhibition ([15]; at 100.0 µM) was 94% (active).

`CCCCC1=NNC(=O)C1` gave a growth inhibition ([1]; at 1.2 µM) of 2%, a growth inhibition ([1]; at 3.7 µM) of 4% and a growth inhibition ([1]; at 11.0 µM) of 0%. For the same compound, the growth inhibition ([1]; at 33.0 µM) was 7%, the growth inhibition ([1]; at 100.0 µM) was 15% and the growth inhibition ([2]; at 1.2 µM) was 1%. The growth inhibition ([2]; at 3.7 µM) was 2%, the growth inhibition ([2]; at 11.0 µM) was 8% and the growth inhibition ([2]; at 33.0 µM) was 7%. The growth inhibition ([2]; at 100.0 µM) was 5%, the growth inhibition ([3]; at 1.2 µM) was -9% and the growth inhibition ([3]; at 3.7 µM) was -8%. It also gave a growth inhibition ([3]; at 11.0 µM) of -16%, a growth inhibition ([3]; at 33.0 µM) of -10% and a growth inhibition ([3]; at 100.0 µM) of -7%. The growth inhibition ([4]; at 1.2 µM) was 3%, the growth inhibition ([4]; at 3.7 µM) was -11% and the growth inhibition [4, 16] was 45%. The growth inhibition ([4]; at 11.0 µM) was -6%, the growth inhibition ([4]; at 33.0 µM) was -11% and the growth inhibition [4, 17] was 78% (active). The growth inhibition ([4]; at 50.0 µM) was 3%, the growth inhibition ([4]; at 100.0 µM) was 9% and the growth inhibition ([5]; at 1.2 µM) was -7%. The growth inhibition ([5]; at 3.7 µM) was -5%, the growth inhibition [5, 16] was 32% and the growth inhibition ([5]; at 11.0 µM) was -8%. For the same compound, the growth inhibition ([5]; at 33.0 µM) was -9%, the growth inhibition [5, 17] was 57% and the growth inhibition ([5]; at 50.0 µM) was -3.3%. It also gave a growth inhibition ([5]; at 100.0 µM) of 5%, a growth inhibition ([6]; at 1.2 µM) of 6% and a growth inhibition ([6]; at 3.7 µM) of 11%. It also gave a growth inhibition ([6]; at 11.0 µM) of 9%, a growth inhibition ([6]; at 33.0 µM) of 13% and a growth inhibition ([6]; at 100.0 µM) of 18%. The growth inhibition [7, 16] was 17%, the growth inhibition [7, 17] was -26% and the growth inhibition ([7]; at 50.0 µM) was 90% (active). The growth inhibition ([8]; at 1.2 µM) was -43%, the growth inhibition ([8]; at 3.7 µM) was -48% and the growth inhibition ([8]; at 11.0 µM) was -52%. The growth inhibition ([8]; at 33.0 µM) was -70%, the growth inhibition ([8]; at 100.0 µM) was -28% and the growth inhibition [9, 16] was 28%. It also gave a growth inhibition [9, 17] of -56%, a growth inhibition ([9]; at 50.0 µM) of 52% and a growth inhibition ([10]; at 1.2 µM) of -4%. The growth inhibition ([10]; at 3.7 µM) was 0%, the growth inhibition [10, 16] was 22% and the growth inhibition ([10]; at 11.0 µM) was -11%. For the same compound, the growth inhibition ([10]; at 33.0 µM) was 0%, the growth inhibition [10, 17] was -26% and the growth inhibition ([10]; at 50.0 µM) was 81.7% (active). For the same compound, the growth inhibition ([10]; at 100.0 µM) was 7%, the growth inhibition ([11]; at 1.2 µM) was -40% and the growth inhibition ([11]; at 3.7 µM) was -45%. The growth inhibition ([11]; at 11.0 µM) was -64%, the growth inhibition ([11]; at 33.0 µM) was -52% and the growth inhibition ([11]; at 100.0 µM) was -66%.
